The structures appear in SMILES notation. About 83,000 compounds went through this panel and 20% of them were active in at least one assay; those are over-represented in the sample as a whole.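 The test compound was applied at a single concentration to cells in 96-well plates for 48 hours, and percent growth was recorded.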 Unmarked numbers belong to inactive results. Calls of active or inactive are those of the source. How the source made its calls: active means growth percent below 10; inactive means the rest.

Test systems include T-47D breast; BT-549 breast; MDA-MB-435 melanoma; SW-620 colon; MCF7 breast; HCT-116 colon; KM12 colon; HCC-2998 colon.
Common to all, as to test: NCI-60 one-dose screen, 48 h (100 = growth as untreated, 0 = no growth, -100 = all killed)
Holding throughout (details): 10 µM unless noted

For the compound `Fc1ccc(CNc2c3ccccc3nc3ccccc23)cc1F`, the growth is 47.9% with T-47D breast; 68.2% in the test on BT-549 breast; 49.2% in the test with MDA-MB-435 melanoma; 23.7% in the test on SW-620 colon; 12.9% in the test on MCF7 breast; 8.18% (active) in the test with HCT-116 colon. In addition, in the test on KM12 colon, the growth is 53.3%.

For `O=C(/C=C/c1ccco1)c1ccc(Nc2nc(Nc3ccc(F)cc3)nc(Nc3ccc(Cl)cc3)n2)cc1`, the growth was 46.6% in the test on T-47D breast; 78.7% with BT-549 breast; 88.5% in the test on MDA-MB-435 melanoma; 33.4% in the test with MCF7 breast; 62.5% with HCT-116 colon; 54.8% in the test with HCC-2998 colon.

As to `COc1ccc(-c2nc3ccc4[nH]ncc4c3c3c2CCCC3)cc1B(O)O`, the growth with T-47D breast was 46.9%; in the test on BT-549 breast, 41.4%; with MDA-MB-435 melanoma, 32.4%; in the test with SW-620 colon it was 33.4%; with MCF7 breast it was 60.1%; in the test with HCT-116 colon, 27%. In the test on KM12 colon, the growth is 42.7%.

`CNc1ccc(NC)c2c1C(=O)c1ccccc1C2=O`: the growth with T-47D breast was 37.3%; in the test on BT-549 breast it was 75.7%; in the test with MDA-MB-435 melanoma, 110%; with MCF7 breast, 16%; with HCT-116 colon, 78%; in the test on HCC-2998 colon, 72.3%.

In the case of `Cc1ccc(C(=NN=C(N)N)c2ccc(C)cc2)cc1`, the growth with T-47D breast is 20.3%; in the test with BT-549 breast it was -24.8% (active); in the test with MDA-MB-435 melanoma it was -39% (active); with SW-620 colon, 28.4%; in the test on MCF7 breast, 2.04% (active); with HCT-116 colon, 2.81% (active). In addition, the growth in the test on KM12 colon was 1.93% (active).

With `COc1cc(/C=N/n2c(CN3CCOCC3)nc3ccccc3c2=O)cc(OC)c1OC`, the growth is 94.4% in the test with T-47D breast; 103% in the test with BT-549 breast; 102% with MDA-MB-435 melanoma; 106% with SW-620 colon; 99.4% with MCF7 breast; 94.5% with HCT-116 colon. In the test with KM12 colon, the growth was 101%.

For `Cc1ccccc1NC(=O)N/C(N)=N/c1nc(C)c(C)s1`, the growth in the test with T-47D breast was 36.2%; in the test with BT-549 breast it was 66.3%; in the test on MDA-MB-435 melanoma it was -46.9% (active); in the test with SW-620 colon, 25%; in the test with MCF7 breast, 21.4%; with HCT-116 colon it was 21.7%. For the same compound, in the test on KM12 colon, the growth is 35%.

On to `Cn1c(=O)c2c(nc(Cl)n2CCl)n(C)c1=O`, for which the growth in the test with T-47D breast is 103%; in the test with BT-549 breast, 61.8%; with MDA-MB-435 melanoma, 43.5%; in the test on SW-620 colon, 45.9%; with MCF7 breast, 84.4%; with HCT-116 colon it was 95.9%. In addition, the growth in the test with KM12 colon was 116%.

On to `C[n+]1cc2cc(C(N)=O)[nH]c3c(=N)c(Cl)c(N)c1c23`, for which the growth with T-47D breast was 48.3%; in the test with BT-549 breast, 78.9%; in the test on MDA-MB-435 melanoma, 85.7%; in the test with MCF7 breast, 35.8%; in the test with HCT-116 colon, 6.54% (active); in the test with HCC-2998 colon, 65.5%. Also, the growth in the test with KM12 colon is 74.5%.

In the case of `O=C(c1ccccc1)N1N=C(c2ccccc2)CC1c1nnc2n(Cc3ccccc3)c(=O)c3c4c(sc3n12)CCCC4` (configuration not stated), the growth with T-47D breast is 122%; with BT-549 breast, 115%; with SW-620 colon it was 105%; with MCF7 breast, 96.4%; with HCT-116 colon, 95.1%; in the test with HCC-2998 colon it was 125%. Also, the growth with KM12 colon was 82.4%.

Regarding `NC1=NCc2nc3ccccc3c(=O)n2C1`, the growth is 113% in the test on T-47D breast; 113% with BT-549 breast; 103% in the test on SW-620 colon; 105% with MCF7 breast; 101% in the test on HCT-116 colon; 88.8% in the test with HCC-2998 colon. Moreover, in the test with KM12 colon, the growth was 100%.

Consider `O=C(/C=C/c1c(Cl)nc2sccn12)c1nccs1`, for which the growth with T-47D breast is 87.5%; with BT-549 breast it was 109%; with MDA-MB-435 melanoma it was 91.9%; with MCF7 breast, 76.2%; in the test with HCT-116 colon, 81.1%; in the test with HCC-2998 colon, 102%. For the same compound, the growth in the test on KM12 colon was 89.7%.

As to `Cc1nc2ccccc2n1CC1NC(=O)NC1=O` (configuration not stated), the growth with T-47D breast was 103%; in the test on BT-549 breast it was 107%; in the test on MDA-MB-435 melanoma it was 99.8%; in the test with MCF7 breast, 96.2%; with HCT-116 colon, 106%; in the test on HCC-2998 colon, 115%. In addition, the growth in the test on KM12 colon was 102%.

`COc1ccc(-c2nc3sccn3c2-c2cc(-c3cc(OC)c(OC)c(OC)c3)on2)cc1`: the growth was 51.9% with T-47D breast; 98.6% with BT-549 breast; 102% in the test on MDA-MB-435 melanoma; 88.5% in the test with MCF7 breast; 85.5% in the test with HCT-116 colon; 98.2% in the test with HCC-2998 colon. Moreover, in the test on KM12 colon, the growth was 90.5%.

As to `Cc1ccc(C(=O)C2=C(O)C(=O)N(Cc3cccnc3)C2c2ccccc2F)o1` (configuration not stated), the growth with T-47D breast is 95.2%; with BT-549 breast, 99.2%; in the test with SW-620 colon, 103%; in the test with MCF7 breast, 98.3%; with HCT-116 colon, 95.2%; in the test on HCC-2998 colon, 94.3%.

For `COCCc1ccc(OCC(O)CNC(C)C)cc1` (configuration not stated), the growth is 102% in the test on T-47D breast; 94.2% in the test with BT-549 breast; 97.4% with MDA-MB-435 melanoma; 101% in the test on MCF7 breast; 101% in the test on HCT-116 colon; 102% in the test with HCC-2998 colon. In the test on KM12 colon, the growth is 105%.

For the compound `Cc1cc(=O)[nH]c(N=Nc2c(O)[nH]c3ccccc23)n1`, the growth is 105% with T-47D breast; 99.3% in the test on BT-549 breast; 114% in the test with MDA-MB-435 melanoma; 93.2% in the test with MCF7 breast; 104% in the test on HCT-116 colon; 107% with HCC-2998 colon. For the same compound, in the test with KM12 colon, the growth was 108%.

`Cc1cc(/C=C\c2ccc3ccccc3[n+]2C)c(O)c2ncccc12`: the growth was 18% in the test with T-47D breast; -19.4% (active) in the test on BT-549 breast; 15.1% in the test with SW-620 colon; 5.19% (active) in the test on MCF7 breast; -8.95% (active) with HCT-116 colon; -3.25% (active) in the test on HCC-2998 colon. Also, the growth in the test on KM12 colon is 13.7%.

In the case of `CCN1C(=O)N(CC)C2Nn3c(s/c(=C\c4cccc([N+](=O)[O-])c4)c3=O)=NC21` (configuration not stated), the growth was 59.5% in the test on T-47D breast; 58.5% in the test with BT-549 breast; 36.4% in the test on SW-620 colon; 35% in the test with MCF7 breast; 23.6% in the test with HCT-116 colon; 87.7% in the test with HCC-2998 colon. Besides, the growth with KM12 colon is 26.7%.

Regarding `Cc1ccc(-c2c(-c3ccccc3)c(=O)oc3ccc(C)cc23)cc1`, the growth was 84.3% with T-47D breast; 108% in the test on BT-549 breast; 103% in the test with MDA-MB-435 melanoma; 116% in the test with MCF7 breast; 72.8% in the test on HCT-116 colon; 90.5% in the test with HCC-2998 colon. Besides, the growth in the test with KM12 colon was 92%.

On to `NC(=O)c1ccc[n+](Cc2ccc(Cl)cc2Cl)c1`, for which the growth was 85.3% in the test on T-47D breast; 76% in the test with BT-549 breast; 107% in the test on MDA-MB-435 melanoma; 95.7% with MCF7 breast; 80% with HCT-116 colon; 93.3% in the test with HCC-2998 colon. Besides, the growth with KM12 colon is 101%.

Regarding `COC(=O)[C@]12CC[C@@H](C)[C@H](C)[C@@H]1C1=CC[C@@H]3[C@@]4(C)C(C=O)=C[C@@](C)(COS(C)(=O)=O)C4[C@H](O)C[C@@]3(C)[C@]1(C)CC2` (some centres not stated), the growth in the test with T-47D breast was -29.4% (active); with BT-549 breast, -49.6% (active); in the test on SW-620 colon it was -51.4% (active); with MCF7 breast, -16% (active); in the test on HCT-116 colon it was -85.3% (active); in the test with HCC-2998 colon, -85% (active). Further, in the test with KM12 colon, the growth was -75.4% (active).

In the case of `Cc1cc(C)c2c(-c3nnc(N)s3)cc(=O)oc2c1`, the growth with T-47D breast is 99.6%; in the test on BT-549 breast, 98.8%; in the test on MDA-MB-435 melanoma, 94.3%; in the test with MCF7 breast it was 92.2%; in the test on HCT-116 colon, 102%; in the test on HCC-2998 colon, 108%. Also, the growth in the test on KM12 colon was 98.8%.

Turning to `c1coc(-c2c3ccc(=[N+]4CCCCC4)cc-3oc3cc(N4CCCCC4)ccc23)c1`, the growth in the test on T-47D breast is -50.4% (active); with BT-549 breast, -82.8% (active); with MDA-MB-435 melanoma, -68.1% (active); in the test with MCF7 breast, -69.7% (active); with HCT-116 colon, -95.2% (active); in the test on HCC-2998 colon, -96.5% (active). For the same compound, the growth in the test on KM12 colon is -93.3% (active).

As to `COC1=C(OC)C(=O)C(OC)=C(OC)C1=O`, the growth was 94.2% in the test on T-47D breast; 101% with BT-549 breast; 103% in the test on MDA-MB-435 melanoma; 99.5% in the test with MCF7 breast; 98.6% in the test on HCT-116 colon; 89.3% in the test with HCC-2998 colon. Besides, in the test with KM12 colon, the growth is 100%.

For the compound `CCC1(C2CCCC2)NC(=O)NC1=O` (configuration not stated), the growth with T-47D breast is 93.4%; in the test with BT-549 breast, 95.3%; in the test with MDA-MB-435 melanoma, 102%; in the test with MCF7 breast, 83.9%; with HCT-116 colon, 99.3%; in the test on KM12 colon it was 116%.

Take `C(=N\Nc1ncc(-c2cc3cc4c(cc3o2)OCO4)s1)/c1ccco1`: the growth in the test on T-47D breast was 35.2%; with BT-549 breast, 48.6%; in the test on MDA-MB-435 melanoma, 69%; in the test on MCF7 breast, 13.7%; in the test with HCT-116 colon it was -13.6% (active); with HCC-2998 colon it was 62.7%. In addition, in the test on KM12 colon, the growth was 15.8%.

Take `O=C(O)C1CCC(=O)N1C(=O)OCc1ccccc1` (configuration not stated): the growth in the test with T-47D breast is 108%; in the test on BT-549 breast, 112%; with MDA-MB-435 melanoma, 91.3%; in the test on MCF7 breast, 91.6%; in the test with HCT-116 colon it was 107%; with HCC-2998 colon it was 104%. For the same compound, the growth with KM12 colon is 115%.
